# Where “and” joins values, the source holds several entries; their conditions need not be identical. Equal values may be shown once. Inconclusive results are not listed. Calls of active or inactive are those of the source. The call rests on the fitted dose curve; in most records, active means well fitted curve in the direction sought with a large enough effect; inconclusive means small, poorly fitted or top-dose-only effect, or another doubt; inactive means no such curve, though single readings can be large; an effect the other way counts as inactive or inconclusive. Positions of bridges follow the written chain, without caps; N, C: chain ends. Non-standard residues stand in square brackets, D forms with d. Residues, ends and D or L forms follow the SMILES beside them. ξ: configuration not given here. *: point of attachment. Octanoyl(6-Me) = CCC(C)CCCCC(=O)*; ξThr(3R) = C[C@@H](O)C(N)C(=O)O; dDab = NCC[C@@H](N)C(=O)O; Dab = NCC[C@H](N)C(=O)O
# How the values were obtained:
# [1] = Primary qHTS for inhibitors of nuclear receptor binding SET domain protein 2 (NSD2) in an isogenic RCH-ACV NSD2 p.E1099K mutant (9B) (AID 1645876); further: nearly all actives have a fitted effect of over 70% in size; further: potency means the concentration at half of the fitted maximal effect
# [2] = Primary qHTS for inhibitors of nuclear receptor binding SET domain protein 2 (NSD2) in an RCH-ACV wild type WT cells (2C) (AID 1645877); further: nearly all actives have a fitted effect of over 70% in size; further: potency means the concentration at half of the fitted maximal effect
# [3] = target: Catechol O-methyltransferase (Homo sapiens) (UniProt P21964); experiment: Confirmatory Screen for Target Class Profiling of Small Molecule Inhibitors of Methyltransferases (AID 1745852); settings: MTase-Glo luminescence, SAH detection, recombinant enzyme; measured here: COMT max response; stronger effect = lower value; on activity change, negative = inhibition: on the % scale 0 is the no-effect control and ±100 the full control effect
# Sequence of Catechol O-methyltransferase (Homo sapiens) (P21964 whole entry, looked up): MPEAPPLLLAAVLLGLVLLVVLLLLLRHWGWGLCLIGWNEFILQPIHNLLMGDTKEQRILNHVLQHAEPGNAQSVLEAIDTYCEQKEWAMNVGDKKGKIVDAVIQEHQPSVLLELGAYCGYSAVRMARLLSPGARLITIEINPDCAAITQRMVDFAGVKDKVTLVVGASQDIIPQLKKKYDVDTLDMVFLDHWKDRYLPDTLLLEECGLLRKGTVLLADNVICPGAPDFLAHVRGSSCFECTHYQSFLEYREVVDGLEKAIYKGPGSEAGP
# [4] = target: Guanidinoacetate N-methyltransferase (Homo sapiens) (UniProt Q14353); experiment: as above; settings: activity change, negative = inhibition: at 57.3 µM (top of the series)
# [5] = target: Nicotinamide N-methyltransferase (Homo sapiens) (UniProt P40261); experiment: as above; settings: MTase-Glo luminescence, SAH detection, recombinant enzyme; measured here: NNMT max response; stronger effect = lower value
# Sequence of Nicotinamide N-methyltransferase (Homo sapiens) (P40261 whole entry, looked up): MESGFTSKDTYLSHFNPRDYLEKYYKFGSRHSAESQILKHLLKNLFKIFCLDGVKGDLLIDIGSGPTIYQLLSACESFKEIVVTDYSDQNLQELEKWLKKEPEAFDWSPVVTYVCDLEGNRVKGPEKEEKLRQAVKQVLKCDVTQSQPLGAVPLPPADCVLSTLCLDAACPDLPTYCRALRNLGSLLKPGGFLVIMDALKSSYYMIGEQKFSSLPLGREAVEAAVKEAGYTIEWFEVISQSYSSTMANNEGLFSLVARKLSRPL
smiles,measurement,setting,value
C[C@](Cc1c[nH]c2ccccc12)(NC(=O)OC1C2CC3CC(C2)CC1C3)C(=O)NC[C@H](NC(=O)CCC(=O)O)c1ccccc1 (stereo partly specified),Potency,[1],inactive
same,Potency,[2],inactive
O=C(O)CCCCCC(=O)NN=C1CCCC1,Potency,[1],inactive
same,Potency,[2],inactive
CCCNS(=O)(=O)Nc1ncnc(OCCOc2ncc(Br)cn2)c1-c1ccc(Br)cc1,Potency,[1],18.6 µM (active)
same,Potency,[2],16.6 µM (active)
CC(=O)OC[C@@H]1O[C@@H](n2ccc(=O)[nH]c2=O)[C@H](OC(C)=O)[C@H]1OC(C)=O,Potency,[1],inactive
same,Potency,[2],inactive
CCC(C)CCCCC(=O)N[C@@H](CCN)C(=O)NC(C(=O)N[C@H](CCN)C(=O)N[C@@H]1CCNC(=O)C([C@@H](C)O)NC(=O)[C@@H](CCN)NC(=O)[C@@H](CCN)NC(=O)[C@@H](CC(C)C)NC(=O)[C@H](Cc2ccccc2)NC(=O)[C@H](CCN)NC1=O)[C@@H](C)O (stereo partly drawn) ({Octanoyl(6-Me)}-[Dab][ξThr(3R)][dDab][dDab][Dab]F[dL][dDab][dDab][ξThr(3R)]; lactam 4-C),Potency,[1],inactive
same,Potency,[2],inactive
CN(C)CCN1C(=O)c2cccc3cc(N)cc(c23)C1=O,Potency,[1],5.25 µM (active)
same,Potency,[2],4.17 µM (active)
O=C(Nc1cccc(Nc2ncc(Br)c(NCCc3cnc[nH]3)n2)c1)N1CCCC1,Potency,[1],0.934 µM (active)
same,Potency,[2],0.59 µM (active)
CCN(CC)CCCCNc1ncc2c(n1)N(C)C(=O)N(c1c(Cl)c(OC)cc(OC)c1Cl)C2,Potency,[1],14.8 µM (active)
same,Potency,[2],13.2 µM (active)
OC[C@H]1OC(O)C[C@@H](O)[C@H]1O (stereo partly specified),Potency,[1],inactive
same,Potency,[2],inactive
NC(=O)Nc1cc(-c2ccc(CN3CCOCC3)cc2)sc1C(N)=O,Potency,[1],0.662 µM (active)
same,Potency,[2],0.372 µM (active)
C[C@H]1COc2c(N3CCN(C)CC3)c(F)cc3c(=O)c(C(=O)O)cn1c23,Potency,[2],inactive
CC(C(C)N1CC(=O)NC(=O)C1)N1CC(=O)NC(=O)C1 (stereo unspecified),Potency,[1],5.25 µM (active)
same,Potency,[2],3.32 µM (active)
C[C@H](NC(=O)[C@@H](O)c1cc(F)cc(F)c1)C(=O)N[C@@H]1C(=O)N(C)c2ccccc2-c2ccccc21,Potency,[1],inactive
same,Potency,[2],inactive
CC(Cc1ccc(O)c(O)c1)(NN)C(=O)O (stereo unspecified),Potency,[2],29.5 µM (active)
CCN(C(=O)c1c(O)c2c(Cl)cccc2n(C)c1=O)c1ccccc1,Potency,[2],inactive
C[C@@H]1C(=O)O[C@H]2CC34[C@H]5C[C@@H](C(C)(C)C)C36[C@H](OC(=O)[C@@H]6O)O[C@@]4(C(=O)O5)[C@]21O (stereo partly specified),Potency,[1],inactive
same,Potency,[2],inactive
CC[C@@]1([C@@H]2O[C@@H]([C@H]3O[C@@](O)(CO)[C@H](C)C[C@H]3C)C[C@H]2C)CC[C@H]([C@]2(C)CC[C@]3(C[C@H](O)[C@@H](C)[C@@H]([C@@H](C)[C@@H](OC)[C@H](C)C(=O)O)O3)O2)O1,Potency,[1],0.162 µM (active)
same,Potency,[2],0.102 µM (active)
O=C(CN1C(=O)C2(CCCC2)NC[C@H]1c1cc(F)cc(F)c1)Nc1ccc2c(c1)C[C@@]1(C2)C(=O)Nc2ncccc21,Potency,[1],inactive
same,Potency,[2],inactive
O=C(NC1CC1)c1cccc(-c2ccc3c(NC(=O)C4CC4)n[nH]c3c2)c1,Potency,[1],8.33 µM (active)
same,Potency,[2],5.25 µM (active)
C[C@H]1[C@@H](OC(=O)CCC(=O)O)O[C@@H]2O[C@@]3(C)CC[C@@H]4[C@H](C)CC[C@@H]1[C@@]24OO3,Potency,[1],1.86 µM (active)
same,Potency,[2],1.48 µM (active)
Cn1c(Nc2ccc(C(F)(F)F)cc2)nc2cc(Oc3ccnc(-c4ncc(C(F)(F)F)[nH]4)c3)ccc21,Potency,[1],7.31 µM (active) and 5.25 µM (active)
same,Potency,[2],8.2 µM (active) and 4.17 µM (active)
CC(Oc1ccc(O)cc1)(P(=O)(O)O)P(=O)(O)O,Potency,[1],inactive
same,Potency,[2],inactive
Nc1nc(=O)n([C@H]2C[C@H](O)[C@@H](CO)O2)cc1F,Potency,[1],0.0118 µM (active)
same,Potency,[2],0.0148 µM (active)
CCCCCCCN(CC)CCCC(O)c1ccc(NS(C)(=O)=O)cc1 (stereo unspecified),Potency,[1],inactive
same,Potency,[2],inactive
O=C1NCCc2[nH]c(-c3ccncc3)cc21,Potency,[1],2.35 µM (active)
same,Potency,[2],1.32 µM (active)
Cc1cnc(NC(=O)Nc2cc(Br)c(C)cc2OC[C@@H]2CNCCO2)cn1,Potency,[1],1.05 µM (active)
same,Potency,[2],0.934 µM (active)
CCN(CC)Cc1ccc2cc(COC(=O)Nc3ccc(C(=O)NO)cc3)ccc2c1,Potency,[1],290 nM (active) and 742 nM (active)
same,Potency,[2],230 nM (active) and 525 nM (active)
same,activity,[3],0%
same,"activity change, negative = inhibition",[4],-6.61%
same,activity,[5],-7.87%
Cc1cc(Nc2ncc3c(n2)N(C)C(=O)N(c2cc(NC(=O)c4cccc(C(F)(F)F)c4)ccc2C)C3)n(C)n1,Potency,[1],0.132 µM (active)
same,Potency,[2],0.132 µM (active)

# — PubChem BioAssay (NCATS)
